Laboratory results taken from PubChem BioAssay (EPA / NIEHS).
Values joined by “and” are separate entries in the source; they are usually repeats but may differ in a detail not shown here. Equal values may be shown once. A structure can be active in one record and inactive in another. Active and inactive are the calls of the source. How the source made its calls: active means hit-call score of the fitted dose curve at least 0.9, where 1 is the maximum; inactive means score below 0.9.

Read-out: CD40, CD40 (gene 958)
Experiment: BSK_SAg_CD40: BioMAP Diversity Plus: SAg Assay for CD40 Biomarker Activity (AID 2283088)
Details: primary human HUVEC with PBMC; actives raise or lower the signal
Protocol: BSK_SAg is a cell-based, multiplexed-readout assay that uses umbilical vein endothelium and peripheral blood mononuclear cells, a human vascular primary cell co-culture, with measurements taken at 24 hours after chemical dosing in a 96-well plate.BSK_SAg_CD40 is one of 10 assay component(s) measured or calculated from the BSK_SAg assay. It is designed to make measurements of enzyme-linked immunosorbent assay, a form of binding reporter, as detected with fluorescence intensity signals by Enzyme-linked immunosorbent assay technology.Data from the assay component BSK_SAg_CD40 was analyzed into 1 assay endpoint. This assay endpoint, BSK_SAg_CD40, was analyzed with bidirectional fitting relative to DMSO as the negative control and baseline of activity. Using a type of binding reporter, gain or loss-of-signal activity can be used to understand changes in the signaling as they relate to the gene CD40. Furthermore, this assay endpoint can be referred to as a primary readout, because this assay has produced multiple assay endpoints where this one serves a signaling function. To generalize the intended target to other relatable targets, this assay endpoint is annotated to the cytokine intended target family, where the subfamily is inflammatory factor.
The levels of cell surface (or secreted, indicated by the prefix "s") biomarker endpoints were measured by ELISA. Overt cytotoxicity to cells in confluent adherent cultures (all systems other than the BT system) was assessed by measuring total protein levels using sulforhodamine B (SRB) staining in parallel cultures at the time of biomarker measurements, indicated as SRB endpoints. For proliferation assays for adherent cell types, individual cell types are cultured at sub-confluence and relative cell numbers quantified by SRB staining at time points optimized for each system (48 h: 3C and CASM3C systems; 72 h: BT and HDF3CGF systems; 96 h: SAg system). SRB was performed by staining cells with 0.1% SRB after fixation with 10% TCA and reading wells at 560 nm.Viability and proliferation of PBMC (T cells) was quantified by Alamar Blue reduction for the SAg and BT systems. For PBMC viability (referred to as PBMC Cytotoxicity within the assay endpoint names), cells were plated (75,000/well in a 96-well plate) and then chemical samples added for 1 h before addition of activators, SEB and TSST-1 (20 ng/mL final concentration each). Cells were incubated for 90 h. Then, Alamar Blue (20 uL/well) (Invitrogen, Cat DAL1100) was added for 6 h, and the plates were read with a fluorescence microplate reader at 546/580 nm (excitation/emission). For PBMC proliferation, cells were plated and activated as above but incubated for only 16 h prior to addition of Alamar Blue. Plates were read after 6 h.

| Compound | AC50 | outcome |
| --- | --- | --- |
| Nc1ccc(Nc2ccccc2)cc1 | 3.97 µM (active) | – |
| O=C(O)c1cccc(N(Cc2cccnc2)c2ccc(OC(F)F)c(OC(F)F)c2)c1 | 13.7 µM (active) | – |
| CCOCCO | – | inactive |
| COC(=O)c1c(Cl)c(Cl)c(C(=O)OC)c(Cl)c1Cl | 20 µM (active) | – |
| CC1=CC(=O)CC(C)(C)C1 | – | inactive |
| CCC(C)(C)C(=O)O[C@H]1C[C@@H](C)C=C2C=C[C@H](C)[C@H](CC[C@@H]3C[C@@H](O)CC(=O)O3)[C@H]21 | 3.99 µM (active) | – |
| CCCCC(CC)COC(=O)c1ccc(C(=O)OCC(CC)CCCC)cc1 (stereo not given) | – | inactive |
| CCCCCCCCO | – | inactive |
| CC(C)=CCCC(C)=CC=O | – | inactive |
| Cn1cnc([N+](=O)[O-])c1Sc1ncnc2nc[nH]c12 | 13.3 µM (active) and 8.21 µM (active) | inactive |
| Cc1[nH]cnc1C[C@H]1CCc2c(C)c3ccccc3n2C1=O | 29.8 µM (active) | – |
| O=C(O)c1cc(N=Nc2ccc(S(=O)(=O)Nc3ccccn3)cc2)ccc1O | – | inactive |
| CCCCCCCCCCCCCCCO | 37.3 µM (active) | – |
| CCOCCOCCOCCO | – | inactive |
| Fc1ccccc1[C@@H](F)COC1CCC(Nc2ncnc3[nH]ncc23)CC1 (stereo not given in full) | 16.3 µM (active) | – |
| CCN(C(=O)c1cc(C)cc(OC[C@H](C)Nc2ccncc2)c1)C(C)C | – | inactive |
| COc1ccc(/C=C/S(=O)(=O)NC(=O)c2ccc(C)cc2Cl)cc1 | 4.18 µM (active) | – |
| CC/C(=C\C(=N/O)C(N)=O)C(C)[N+](=O)[O-] (stereo not given) | – | inactive |
| CCn1nc(Cc2ccccc2)cc1C1CCN(C[C@H]2C[C@H](N(C)[C@@H](C(=O)O)C(C)C)C[C@@H]2c2cccc(F)c2)CC1 | – | inactive |
| CN(C)c1ccc(Cc2ccc(N(C)C)cc2)cc1 | – | inactive |

| Compound | AC50 | outcome |
| --- | --- | --- |
| Cc1c(-c2cccnc2)c2ccccc2n1CCCCC(=O)O | – | inactive |
| CCOC(=O)COc1ccc2c(c1)CC(NCC(O)c1cccc(Cl)c1)CC2 (stereo not given) | 28.8 µM (active) | – |
| CC(C)CCO | – | inactive |
| CCCCCCc1ccc(O)cc1O | 30.6 µM (active) | – |
| C1N2CN3CN1CN(C2)C3 | – | inactive |
| CN(C)c1ccc(N=NS(=O)(=O)O)cc1 | – | inactive |
| Cc1ccc(C)c(O)c1 | – | inactive |
| C=CCCCCCCCCC(=O)O | – | inactive |
| O=C(O)c1cccc(Oc2ccccc2)c1 | – | inactive |
| O=c1n(CC2CO2)c(=O)n(CC2CO2)c(=O)n1CC1CO1 (stereo not given) | 20 µM (active) | – |
| CC(C)=CCC/C(C)=C/CO | – | inactive |
| Cc1ccc(N)cc1O | – | inactive |
| CCOC(=O)CC(CC(=O)OCC)(OC(C)=O)C(=O)OCC | – | inactive |
| CCCCCCCCCCCCc1ccccc1 | 31.8 µM (active) | – |
| CC(C)c1cccc(C(C)C)c1N1C(=O)c2ccc(O)cc2C1=O | 18.9 µM (active) | – |
| CC1(C)C(=O)N(Br)C(=O)N1Br | – | inactive |
| O=C(OC[C@H]1O[C@@H](OC(=O)c2cc(O)c(O)c(OC(=O)c3cc(O)c(O)c(O)c3)c2)[C@H](OC(=O)c2cc(O)c(O)c(OC(=O)c3cc(O)c(O)c(O)c3)c2)[C@@H](OC(=O)c2cc(O)c(O)c(OC(=O)c3cc(O)c(O)c(O)c3)c2)[C@@H]1OC(=O)c1cc(O)c(O)c(OC(=O)c2cc(O)c(O)c(O)c2)c1)c1cc(O)c(O)c(OC(=O)c2cc(O)c(O)c(O)c2)c1 | 8.21 µM (active) | – |
| CC(C)CCCCCCCOC(=O)CCCCC(=O)OCCCCCCCC(C)C | – | inactive |
| CCc1cc(SCc2sc(-c3ccc(C(F)(F)F)cc3)nc2CN2CCN(c3ccc(OC)cc3)CC2)ccc1OCC(=O)O | 11.7 µM (active) | – |
